High-throughput results: PubChem, National Center for Advancing Translational Sciences (NCATS)
Abeta yeast res: qHTS for compounds that reverse cellular toxicity of Amyloid beta (A-beta) peptide in yeast: Primary Screen. yeast expressing A-beta42, growth rescue, OD600, 48 h; response scale: 0% DMSO, 100% iron-clioquinol control. Potency, µM (series often up to 46.1 µM), most hits filed as activators. hit rate 0.063% among 410,000. AID 1347071, 2019; note: potency is the fitted concentration of half-maximal effect; nearly all actives have a fitted effect of over 55% in size
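Yeast growth medium received pinned compounds, then yeast cells expressing toxic A-beta were added; plates incubated at 30 C for 48 hr. Growth read as absorbance at 600 nm, normalized to DMSO and equimolar FeCl3 plus clioquinol controls.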
TDP43 rescue: qHTS of TDP-43 Inhibitors; hit rate 1.8% among 410,000; Potency, µM (doses to about 46.1 µM), for inactives: at the highest dose growth rescue (activation), hits mostly activators; AID 652104, 2013; TDP-43 expressing yeast growth rescue, BacTiter-Glo, 24 h; note: potency is the fitted concentration of half-maximal effect; % of control where 0% means no effect; nearly all actives have a fitted effect of over 50% in size
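Luminescence from BacTiter-Glo reports growth of TDP-43-expressing yeast after 24 hr at 30 deg C with compound. Cells were raffinose-pregrown to mid-log, then seeded in galactose medium at OD600=0.02.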
aSyn yeast inh: qHTS of alpha-syn Inhibitors | Yeast expressing alpha-synuclein, growth rescue, BacTiter-Glo, 24 h | hit rate 0.14% among 370,000 | Potency, µM (doses to about 46.1 µM), without a hit: top-dose growth rescue (activation), most hits filed as activators; note: potency is the fitted concentration of half-maximal effect; % of control where 0% means no effect; nearly all actives have a fitted effect of over 65% in size
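Galactose-induced alpha-syn yeast (OD600=0.02, raffinose-pregrown) + pinned cpd, 24 hr, 30 deg C; growth by BacTiter-Glo luminescence. Growth restoration scores as activation.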
LDHA block: qHTS assay for inhibitors of human lactate dehydrogenase; L-lactate dehydrogenase A chain (Homo sapiens), P00338; purified LDHA, NADH/diaphorase-resazurin fluorescence; active compounds read low; hit rate 0.15% among 480,000; activity change, % (values are at about 110 or 230 µM); in the data active = activity change below about -30%; inconclusive = mostly about -25% to -30%;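 note: plate controls were DMSO wells for no effect and wells without enzyme for full effect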
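Human LDH5 at 2 nM final in Tris HCl pH 7.4 with 0.06 mM NADH and 0.2 mM pyruvate, reacted 5 minutes at room temperature. Remaining NADH coupled via diaphorase/resazurin; resorufin fluorescence read at 0 and 20 minutes, normalized to enzyme-free and DMSO wells.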
FUS yeast rescue: qHTS for Suppressors of FUS Proteinopathy: Primary screen using FUS-linked yeast assay; S. cerevisiae FUS-expressing, growth rescue, OD600, 24 h; Potency, µM (series often up to 76.6 µM), actives largely listed as activators; hit rate 0.24% among 390,000;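 note: potency is the fitted concentration of half-maximal effect; plate controls were DMSO vehicle for no effect and reference control for full effect; nearly all actives have a fitted effect of over 55% in size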
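Galactose (2%) drives FUS expression in yeast precultured in raffinose; seeding density OD 0.005. Test compounds incubated 24hr at 30C and 99% humidity before absorbance at 600 nm was measured.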
PTHR1 agonist: qHTS for PTHR1 Agonists: Primary Screen; Parathyroid hormone/parathyroid hormone-related peptide receptor (Homo sapiens), Q03431; HEK293 GP2 PTHR1 cells, GloSensor cAMP luminescence, 1 h; Potency, µM (titrated, usually from 115 µM), for inactives: top-dose activation, usual class: activators; hit rate 0.075% among 410,000; AID 743266, 2014; note: potency is the fitted concentration of half-maximal effect; nearly all actives have a fitted effect of over 55% in size
Target sequence (Q03431 whole entry, looked up): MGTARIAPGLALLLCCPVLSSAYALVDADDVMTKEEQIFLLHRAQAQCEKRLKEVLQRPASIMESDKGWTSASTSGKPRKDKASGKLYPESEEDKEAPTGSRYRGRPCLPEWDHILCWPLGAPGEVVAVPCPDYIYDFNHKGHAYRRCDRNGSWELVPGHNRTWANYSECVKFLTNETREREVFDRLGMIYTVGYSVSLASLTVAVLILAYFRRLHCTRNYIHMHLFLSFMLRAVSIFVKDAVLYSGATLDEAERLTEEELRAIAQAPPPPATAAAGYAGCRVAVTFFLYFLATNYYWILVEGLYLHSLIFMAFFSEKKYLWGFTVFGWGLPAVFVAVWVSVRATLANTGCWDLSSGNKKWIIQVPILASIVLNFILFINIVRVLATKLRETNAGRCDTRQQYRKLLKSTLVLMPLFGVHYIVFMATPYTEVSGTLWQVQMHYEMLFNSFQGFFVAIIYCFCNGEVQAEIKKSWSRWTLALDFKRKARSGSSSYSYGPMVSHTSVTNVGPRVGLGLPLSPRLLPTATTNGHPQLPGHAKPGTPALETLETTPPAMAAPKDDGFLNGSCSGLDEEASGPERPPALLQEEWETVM
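HEK-293-derived GP2 cells expressing PTHR1 and a GloSensor cAMP reporter, 3,000/well, plated overnight, given luciferin plus IBMX (each 0.5 mM as added) for 1 h at 37 °C, then compound for 1 h at 37 °C. Luminescence was read after 15 min at room temperature.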
* = called active by the depositor; [ ] = another dose, or the depositor's remark. A selection: hits, their analogues and other compounds. The true share with any hit is near 1.9%. Unless noted, calls come from the whole dose curve; as a rule, active = well fitted curve in the direction sought with a large enough effect; inconclusive = small, poorly fitted or top-dose-only effect, or another doubt; inactive = no such curve, though single readings can be large; an effect the other way counts as inactive or inconclusive.

How did CCOC(=O)c1cc(-c2ccccc2C)n(CC2CC(c3cccc([N+](=O)[O-])c3)=NO2)n1 (stereo not given) do in these assays?
Abeta yeast res: inactive; TDP43 rescue: 20µM*; aSyn yeast inh: 6.8%; LDHA block: -1.4; FUS yeast rescue: inactive; PTHR1 agonist: inactive

What do the screens show for `COc1ccc(/C=N/OCc2ccc(Cl)c(Cl)c2)c(OC)c1`?
LDHA block: 13.9

How did Cc1cc2n(n1)C(c1sccc1C)Nc1ccccc1-2 (stereo not given) do in these assays?
Abeta yeast res: inactive; TDP43 rescue: 17.8µM*; aSyn yeast inh: -2.1%; LDHA block: -0.2; FUS yeast rescue: inactive; PTHR1 agonist: -3.5%

What do the screens show for `O=C(c1ccc2c(c1)OCCO2)C1CCN(C(=O)c2ccc(F)c(F)c2)CC1`?
Abeta yeast res: inactive; TDP43 rescue: 11.2µM*; aSyn yeast inh: 2.0%; LDHA block: -9.2; FUS yeast rescue: inactive; PTHR1 agonist: -2.5%[57.5 µM]

Results for COc1ccc(-c2[nH]nc3c2C(c2ccc(F)cc2)C2=C(CC(C)(C)CC2=O)N3)cc1 (stereo not given) ?
LDHA block: -2.9

How did Cc1ccc(NC(=O)c2ccccc2NC(=O)c2cccnc2)cc1 do in these assays?
Abeta yeast res: inactive; TDP43 rescue: -7.2%; aSyn yeast inh: -5.2%; LDHA block: -1.9; FUS yeast rescue: inactive; PTHR1 agonist: inactive

Results for O=C(COc1ccccc1)N1CCN(c2ncnc3c2cnn3-c2ccccc2)CC1 ?
Abeta yeast res: inactive; TDP43 rescue: 14.1µM*; aSyn yeast inh: 8.8%; LDHA block: -4.4; FUS yeast rescue: inactive; PTHR1 agonist: -2.5%[57.5 µM]

How did CCCC(=O)Nc1cc(-c2nc3cc(C)ccc3o2)ccc1C do in these assays?
LDHA block: -9.9

What do the screens show for `CC(=O)Nc1ccc(C(=O)OCc2ccccc2Cl)cc1`?
Abeta yeast res: inactive; TDP43 rescue: 20µM*; aSyn yeast inh: -25.2%; LDHA block: 0.3; FUS yeast rescue: inactive; PTHR1 agonist: -9.2%

Results for Cc1ccccc1CCNC(=O)c1cc(C2CC2)nc2c1cnn2C(C)C ?
Abeta yeast res: inactive; TDP43 rescue: 35.5µM*; aSyn yeast inh: 8.1%; LDHA block: -0.8; FUS yeast rescue: inactive; PTHR1 agonist: -24.3%

What do the screens show for `CN(C)c1ccc(/C=C2\SC(N3CCCCC3)=NC2=O)cc1`?
Abeta yeast res: inactive; TDP43 rescue: 22.4µM*; aSyn yeast inh: -0.4%; LDHA block: -0.7; FUS yeast rescue: inactive; PTHR1 agonist: -51.4%

Results for CCc1ccc(N2C=C(C(=O)OC)C(c3ccc(OC)cc3)C(C#N)=C2N)cc1 (stereo not given) ?
Abeta yeast res: inactive; TDP43 rescue: inconclusive; aSyn yeast inh: 25.1µM*; LDHA block: 1.9; FUS yeast rescue: inconclusive; PTHR1 agonist: -48.2%

How did COc1cc(NC(=O)c2cnc(N)s2)cc(C(=O)Nc2cccc(C(F)(F)F)c2)c1 do in these assays?
Abeta yeast res: inactive; TDP43 rescue: inconclusive; aSyn yeast inh: -9.3%; LDHA block: -3.8; FUS yeast rescue: inconclusive; PTHR1 agonist: -35.3%

How did S=C(NCCNc1c(Cl)c(Cl)c(Cl)c(Cl)c1Cl)Nc1ccccc1 do in these assays?
LDHA block: 1.4

How did Cc1ccc(C(C)C)c(OCC(=O)Nc2cccc(NC(=O)c3ccco3)c2)c1 do in these assays?
Abeta yeast res: inactive; TDP43 rescue: 20µM*; LDHA block: -8.6; FUS yeast rescue: inactive; PTHR1 agonist: -13.2%

Results for Cc1c(O)ccc2c(CN(C)CCOc3ccccc3F)cc(=O)oc12 ?
LDHA block: 4.0

Results for CC(Nc1ccc(F)cc1)C(=O)Nc1ccc(Cl)cn1 (stereo not given) ?
LDHA block: -3.5

What do the screens show for `Cc1cc(SCC(NC(=O)c2ccccc2)C(=O)O)c2ccccc2n1` (stereo not given)?
LDHA block: -6.9

Results for COc1ccc(C(=O)NC(=S)Nc2ccc(S(N)(=O)=O)cc2)cc1 ?
Abeta yeast res: inactive; TDP43 rescue: -24.2%; aSyn yeast inh: -4.1%; LDHA block: -3.9; FUS yeast rescue: inactive; PTHR1 agonist: inactive

Results for O=[N+]([O-])c1ccccc1S(=O)(=O)N1CCN(C2CCN(Cc3ccccc3)CC2)CC1 ?
Abeta yeast res: inactive; TDP43 rescue: -34.2%; aSyn yeast inh: 1.7%; LDHA block: -33.7*; PTHR1 agonist: -3.5%

How did COc1cccc(OC)c1C(=O)Nc1cccc(-c2nc3ccc(C)cc3o2)c1 do in these assays?
LDHA block: 1.4

What do the screens show for `Cc1cc2c(cc1C)C(c1cc3c(cc1Br)OCO3)CC(=O)N2` (stereo not given)?
LDHA block: 5.2

How did COc1ccccc1N1CCN(C(=O)CCC(=O)N2CCN(c3ccccc3OC)CC2)CC1 do in these assays?
Abeta yeast res: inactive; TDP43 rescue: -19.6%; aSyn yeast inh: -0.1%; LDHA block: -5.0; FUS yeast rescue: inactive; PTHR1 agonist: -24.0%

What do the screens show for `Cc1[nH]c(=S)c(C#N)c(C)c1Cc1ccc(Cl)cc1Cl`?
Abeta yeast res: inactive; TDP43 rescue: inconclusive; aSyn yeast inh: -0.5%; LDHA block: -8.7; FUS yeast rescue: inactive; PTHR1 agonist: inactive

How did COC(=O)[C@]12C[C@H](CC(=O)NCc3ccc(C)o3)C(=O)N(Cc3cccc4ccccc34)C1=C[C@H](C1CCCC1)O[C@@H]2C do in these assays?
FUS yeast rescue: 28.2µM*

How did c1ccc(CSc2nnc(-c3cccnc3)o2)cc1 do in these assays?
Abeta yeast res: inactive; TDP43 rescue: 14.1µM*; aSyn yeast inh: 0.0%; LDHA block: -5.2; FUS yeast rescue: inactive; PTHR1 agonist: inactive

Results for Cc1ccc(S(=O)(=O)N2CCN(C(=O)c3ccc4c(c3)OCO4)CC2)cc1 ?
Abeta yeast res: inactive; TDP43 rescue: -24.9%; aSyn yeast inh: -5.2%; LDHA block: 1.9; FUS yeast rescue: inactive; PTHR1 agonist: inactive

Results for CN(Cc1ccncc1)C1CC(=O)N(c2ccc(Cl)cc2)C1=O (stereo not given) ?
Abeta yeast res: inactive; TDP43 rescue: 2.4%; aSyn yeast inh: -2.7%; LDHA block: -7.8; FUS yeast rescue: inactive; PTHR1 agonist: -4.8%

Results for C=CCc1cccc(/C=N/NC(=O)c2ccccc2OC)c1O ?
Abeta yeast res: inactive; TDP43 rescue: 15.8µM*; aSyn yeast inh: 2.2%; LDHA block: 1.7; FUS yeast rescue: inactive; PTHR1 agonist: -8.0%

How did CS(=O)(=O)N(Cc1nc(-c2ccc(F)cc2)no1)c1ccccc1Cl do in these assays?
Abeta yeast res: inactive; TDP43 rescue: 22.4µM*; aSyn yeast inh: 18.7%; LDHA block: 6.0; FUS yeast rescue: inactive; PTHR1 agonist: -13.9%

Results for CC(=O)c1nnn(-c2nc(N3CCCC3)nc(N3CCCC3)n2)c1C ?
LDHA block: 10.4
